Test results reported in PubChem BioAssay.
Unmarked numbers belong to inactive results. Activity calls are given as the source filed them. Unless noted, no rule for the calls is given here.

tested on: not listed separately; test: HepG2 cytotoxicity, primary screen, cytotoxicity control for P. falciparum antimalarial project, cell-based, ATP luminescence (AID 2303;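 active = inhibition above 50%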;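 also: 0% = DMSO wells and 100% = digitonin-killed cells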); conditions: HepG2 viability, 24-48 h, at 10 µM, hits give high values

Row | Compound | inhibition
1 | O=C(Nc1ccc(-c2ccc(-c3nc4ccc(C(F)(F)F)cc4[nH]3)s2)cc1)c1cnc[nH]1 | 66% (active)
2 | O=C(/C=C/c1ccc(CNCCN2CCOCC2)cc1)NCCc1ccccc1 | 9%
3 | CCCCN1CCCC[C@H]1[C@@H](O)c1ccnc2ccc(OCC)cc12 | 6%

biological target: L-lactate dehydrogenase (Plasmodium falciparum (isolate CDC / Honduras)) (UniProt Q27743); test: PfLDH activity inhibition – cell lysate, 3D7 strain, counter-screen for P. falciparum growth inhibition project (AID 2304);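 also: 0% = vehicle and 100% = reference inhibitor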; conditions: P. falciparum 3D7 crude extract, LDH APAD/NBT absorbance; at 2 µM; hits give high values
Sequence (Q27743 whole entry, looked up): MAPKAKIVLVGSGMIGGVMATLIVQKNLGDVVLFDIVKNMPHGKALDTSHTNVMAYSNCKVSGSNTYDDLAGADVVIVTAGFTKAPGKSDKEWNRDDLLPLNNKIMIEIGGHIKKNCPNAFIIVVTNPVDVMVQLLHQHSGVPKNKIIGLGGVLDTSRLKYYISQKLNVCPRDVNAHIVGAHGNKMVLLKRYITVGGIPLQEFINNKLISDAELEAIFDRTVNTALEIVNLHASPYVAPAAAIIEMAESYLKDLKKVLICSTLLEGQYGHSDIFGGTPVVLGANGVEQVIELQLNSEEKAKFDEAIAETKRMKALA

Row | Compound | inhibition
4 | O[C@@H](c1ccccc1)[C@@H]1CN(Cc2ccccc2)CC[C@@]1(O)c1ccccc1 | -2%
5 | CC(NC(=O)c1ccc(O)c(-c2ccc(Cl)c(Cl)c2)c1)C(=O)NCCN1CCCCC1 (centres undefined) | 2%
6 | CCCC(=O)Nc1ccc(OCCCCN(CC(C)(C)C)c2ccc(C#N)c(C(F)(F)F)c2)cc1 | -1%
7 | O=C(Nc1ccc2nc3n(c(=O)c2c1)CCCCC3)C(=O)N1CCC(Cc2ccccc2)CC1 | 0%
8 | CCCC(C)NC(=O)[C@H](CC1CCCCC1)NC(=O)c1ccc(O)c(-c2ccc(OC)cc2)c1 (some centres undefined) | 1%
9 | Cc1cccc(-c2cc3cc(Nc4ccnc5cc(-c6nccs6)ccc45)ccc3[nH]2)c1 | 1%
10 | CCCc1cc(Cc2cnc(N)nc2N)cc(CCC)c1OCCCCC(=O)OC | -5%
11 | CCN(CCCN1CCCCC1)c1cc(C)nc(Nc2cc(F)cc(F)c2)n1 | 5%
12 | CC(C)(Oc1c(C2CCN(CCCCNC(=O)c3ccc(-c4ccc(Cl)cc4)cc3)CC2)ccc2c1CCCC2)C(N)=O | 1%
13 | CCOc1cc(C)c(C2CCN(CCCCNC(=O)c3ccc(NC(=O)c4ccc(Cl)cc4)cc3)CC2)cc1C | 1%
14 | Cc1nc(C)c(CC(=O)Nc2ccc(-c3cccc(-c4nc5c(C)cccc5[nH]4)c3)cc2)s1 | -1%
